Tau ThT inhib – qHTS for Inhibitors of Tau Fibril Formation, Thioflavin T Binding; 270,000 tested, 2.1% active; Potency, µM (series often up to 57.4 µM), for inactives: top-dose activity, negative = inhibition, usual class: inhibitors; AID 1460, 2008; Microtubule-associated protein tau (Homo sapiens), P10636; recombinant tau K18 P301L, heparin-induced fibrillization, ThT fluorescence; also: nearly all actives have a fitted effect of over 55% in size
Target sequence (P10636 561-689 P618L limits assumed): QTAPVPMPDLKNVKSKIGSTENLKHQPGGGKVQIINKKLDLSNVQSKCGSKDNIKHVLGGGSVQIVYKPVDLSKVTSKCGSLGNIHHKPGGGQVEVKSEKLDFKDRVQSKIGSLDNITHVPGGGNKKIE
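Heparin-induced (20 uM) aggregation of recombinant human K18 P301L tau, 15 uM unlabeled with 0.24 uM labeled, pH 7 acetate buffer, 6 hr at 37 C with compound. Fibrils quantified by 30 uM ThT fluorescence after 1 hr ambient incubation.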
PLK1 PBD block – qHTS for Inhibitors of PLK1-PDB (polo-like kinase 1 - polo-box domain): Primary Screen | Serine/threonine-protein kinase PLK1 (Homo sapiens), P53350 | Plk1 PBD binding of FITC phosphopeptide, fluorescence polarization | Potency, µM, inactives show max response, negative = inhibition, usual class: inhibitors | 360,000 tested, 2.8% active | AID 720504, 2013; also: series mostly up to about 57 µM; nearly all actives have a fitted effect of over 65% in size
Tau fluor cs – Counterscreen qHTS for Inhibitors of Tau Fibril Formation, Fluorescence Polarization. 280,000 tested, 0.93% active. tau K18 P301L (four-repeat tau fragment) Alexa594 fluorescence, heparin fibrillization. Potency, µM (titrated, usually from 57.7 µM), for the others: at the top dose activity change, negative = decrease; also: nearly all actives have a fitted effect of over 55% in size
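Human K18 P301L tau (15 uM unlabeled plus 0.24 uM Alexa 594-labeled, final) in 100 mM sodium acetate pH 7 was mixed with compound and 20 uM heparin and incubated 6 hr at 37 C.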
Sfp inh – qHTS Assay for Inhibitors of Bacillus subtilis Sfp phosphopantetheinyl transferase (PPTase); 4'-phosphopantetheinyl transferase ffp (Bacillus subtilis), Q9F4F7; AID 1490, 2009; 310,000 tested, 3.5% active; Potency, µM, for the others: largest response in the series, negative = inhibition, most hits filed as inhibitors; Biochemical Sfp PPTase activity, qHTS;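 also: the enzyme is Sfp with the accession as filed and its product quenches rhodamine fluorescence; 0% = enzyme reaction without inhibitor and -100% = no enzyme wells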
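Sfp 15 nM + cpd, 15 min RT; start w/ rhodamine-CoA 5 uM, BHQ-2-YbbR 12.5 uM (final); 50 mM Hepes pH 7.6, 10 mM MgCl2, 0.01% NP-40, 0.01% BSA; read 525/598 nm at 0 and 30 min.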
Tau fibril FP – qHTS for Inhibitors of Tau Fibril Formation, Fluorescence Polarization; Microtubule-associated protein tau (Homo sapiens), P10636; K18 P301L tau heparin fibrillization, Alexa594 FP, 6 h; Potency, µM (highest dose often 57.7 µM), for the others: top-dose activity, negative = inhibition, actives largely listed as inhibitors; 280,000 tested, 0.39% active; AID 1468, 2008; also: nearly all actives have a fitted effect of over 55% in size
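Read-out: fluorescence polarization of Alexa 594-labeled tau (0.24 uM), 555 nm excitation, 632 nm emission. Mixtures held 15 uM unlabeled K18 P301L, compound and 20 uM heparin, pH 7 acetate buffer, incubated 6 hr at 37 C.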
VDR inhibitor – Inhibitors of the vitamin D receptor (VDR): qHTS. Vitamin D3 receptor (Homo sapiens), P11473. VDR-SRC2-3 peptide fluorescence polarization, 2 h. Potency, µM, without a hit: max response, negative = inhibition, most hits filed as inhibitors. 400,000 tested, 0.93% active
Target sequence (P11473 whole entry, looked up): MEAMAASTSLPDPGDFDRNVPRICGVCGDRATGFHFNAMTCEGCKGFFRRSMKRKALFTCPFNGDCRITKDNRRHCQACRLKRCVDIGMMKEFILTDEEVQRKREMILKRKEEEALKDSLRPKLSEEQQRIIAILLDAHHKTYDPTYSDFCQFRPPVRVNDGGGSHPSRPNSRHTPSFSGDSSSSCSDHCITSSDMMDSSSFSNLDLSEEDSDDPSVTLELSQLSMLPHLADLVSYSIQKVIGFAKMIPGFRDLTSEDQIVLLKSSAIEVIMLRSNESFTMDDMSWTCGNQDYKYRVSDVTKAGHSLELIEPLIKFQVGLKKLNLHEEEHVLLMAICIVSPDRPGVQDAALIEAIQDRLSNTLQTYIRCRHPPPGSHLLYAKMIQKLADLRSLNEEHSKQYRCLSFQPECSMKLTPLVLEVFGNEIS
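After 23 nl compound addition and a short centrifugation, plates sat for 2 hours at ambient temperature; polarization of fluorescence then indicated loss of VDR binding to peptide SRC2-3.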
* marks the source's active call; other numbers are inactive results; ? = inconclusive; . = no result shown; ! = a repeat was not active; [ ] = remark or other dose. Only some compounds are listed: those with a hit (about 6% of all), similar ones and a draw of the others. Calls follow the shape of the dose curve; as a rule, active = well fitted curve in the direction sought with a large enough effect; inconclusive = small, poorly fitted or top-dose-only effect, or another doubt; inactive = no such curve, though single readings can be large; an effect the other way counts as inactive or inconclusive. Unless noted, % is scaled to controls: 0 for no effect and ±100 for the full control effect; potency is read from the fitted curve at half-maximal effect.

SMILES	Tau ThT inhib	PLK1 PBD block	Tau fluor cs	Sfp inh	Tau fibril FP	VDR inhibitor
CCOc1ccc(C(=S)NC2CCCCC2)cc1OCC	.	6µM*	.	14µM*	.	40µM*
CC(=O)Nc1cccc(-c2ccnc3c2CC(C)(C(=O)NCc2ccc(F)c(F)c2)O3)c1 (centres undefined)	.	-2%	.	.	.	.
CCn1c(=O)c2sccc2n2c(CCCC(=O)N3CCN(c4ccc(F)cc4)CC3)nnc12	1%	.	-1%	.	-1%	-8%
COc1ccc(/C=N/NC(=O)c2cccnc2)cc1CN1CCCc2ccccc21	?	-15%	13µM*[quencher]	-20%	8%	-12%
COc1ccccc1N1C(C)=CC(=C(C#N)c2nc3ccccc3s2)C=C1C	2%	?	?	3%	?	2%
Cc1c(CC(=O)N[C@H](C(=O)O)C(C)C)c(=O)oc2cc3c(cc12)CCC(C)(C)O3	.	21µM*	.	6%	.	?
COCC(=O)Nc1ccc(N2CCCC2)c(S(=O)(=O)Nc2ccccc2OC)c1	.	-12%	.	.	.	-11%
COCCCN=C(c1ccco1)n1c(=S)nc(-c2ccco2)n(CCCOC)c1=S	32µM*	19µM*	-24%	11µM*	?	?
Cc1ccc(CNC(=O)CN2CCC(C(N)=O)CC2)cc1	8%	-9%	7%	11%	4%	-6%
CC(=O)OC1(C)C=Cc2ccccc2C1=NS(=O)(=O)c1ccccc1 (centres undefined)	.	-13%	.	.	.	.
CCC(C)c1ccc(S(=O)(=O)N2CCN(c3ccccn3)CC2)cc1 (centres undefined)	.	9%	.	8%	.	12%
COc1ccccc1CN(Cc1cc2cc3c(cc2[nH]c1=O)OCCO3)Cc1nnnn1Cc1ccco1	-17%	?	-14%	13µM*	3%	?
Cc1c(C)c2c(OCC(=O)NCC(=O)NCC(=O)O)cc3c(c2oc1=O)CCC(C)(C)O3	.	12µM*	.	15%	.	?
CN(Cc1nc(Cc2cccc(F)c2)no1)CC1CCOCC1	7%	-21%	1%	-2%	-9%	-10%
CCN(C(=O)CSc1nc2n[nH]c(C)c2c(=N)n1-c1ccc(Cl)c(C)c1)c1cccc(C)c1	.	2%	.	16%	.	-1%
Cc1ccc(/C=C/C(=O)NCCc2c[nH]c3ccccc23)o1	?	-18%	-18%	28µM*	-3%	-3%
Nc1[nH]n2c(=O)cc(-c3ccccc3)nc2c1N=Nc1ccccc1	5µM*	-11%	?	12%	16%	-13%
COc1ccc(C2=CC3=C(Br)C(=O)C(C)(OC(=O)c4ccco4)C(=O)C3=CO2)cc1 (centres undefined)	16µM*	9.5µM*	?	?	?	79µM*
CCOC(=O)c1c(S(=O)(=O)N2CCC(C(=O)N3CCN(c4ccc(F)cc4)CC3)CC2)c(C)n(C)c1C	2%	.	8%	.	7%	9%
O=C(Oc1ccc(C(=S)N2CCOCC2)cc1Br)c1cc(Cl)ccc1Cl	?	?	-14%	6%	0%	-20%
COc1cccc2[nH]c(C(=O)NN)c(N)c12	28µM*	-11%	?	-1%	?	0%
S=C(c1ccc(Cl)cc1)N1CCN(Cc2ccccc2)CC1	-7%	-16%	-6%	-18%	2%	16%
COC(=O)c1cc2c(-c3ccccc3)cc3ccccn3c-2c1C(=O)OC	16µM*	-12%	?	-11%	10%	9%
CN=C1S/C(=C\c2ccc(N3CCCC3)c(F)c2)C(=O)N1C	?	-23%	?	71µM*	6%	11%
CN1OC[C@@H]2CN(C(=S)NCCc3ccccc3)[C@H](c3ccc(-n4ccnc4)cc3)C[C@@H]21	.	-8%	.	.	.	.
SMILES	Tau ThT inhib	PLK1 PBD block	Tau fluor cs	Sfp inh	Tau fibril FP	VDR inhibitor
COc1cccc(O)c1CN1CCCC(C(=O)c2cccc(C(F)(F)F)c2)C1 (centres undefined)	-13%	-1%	-24%	71µM*	9%	-6%
Oc1c(Cl)cc(Cl)c2c1NCCC2	14µM*	4.7µM*	?	16µM*	?	32µM*
CCOc1ccc(-c2cc3c(=O)n(Cc4nc(-c5ccc(OCC)c(OC)c5)oc4C)ccn3n2)cc1Cl	-5%	.	-8%	.	-1%	-12%
O=C(NC(=S)Nc1ccc(N2CCOCC2)c(Cl)c1)C(c1ccccc1)c1ccccc1	-16%	27µM*	?	14%	-5%	-16%
O=C(CCN1C(=O)COc2ccccc21)NCc1cccs1	1%	24µM*	2%	13%	-4%	-7%
CN(C(=O)CSc1nc2[nH]ncc2c(=O)[nH]1)c1ccccc1	.	-5%	.	.	.	-12%
COc1cccc(C2C3CN(C)CC=C3C(C#N)=C(N)C2(C#N)C#N)c1OC (centres undefined)	?	?	-11%	6%	?	1%
O=C(CN1CCCC1)Nc1c2c(nc3ccccc13)N(Cc1ccccc1)CC2	-22%	-9%	-18%	14µM*	0%	10%
O=C(Nc1ccccc1)/C(=C/c1ccc(O)cc1)NC(=O)c1ccco1	.	-9%	.	5%	.	8%
Cc1nn(-c2ccccc2)c(N2CCCC2)c1/C=N/Nc1ccc(S(N)(=O)=O)cc1[N+](=O)[O-]	5µM*	11%	14µM*[quencher]	-9%	-5%	-15%
O=C(NCc1ccco1)C1CC(c2c(Cl)cccc2Cl)=NO1 (centres undefined)	?	-8%	-9%	79µM*	-3%	-28%
COc1ccc(S(=O)(=O)c2c(O)c3ccc(C(=O)NCc4ccccc4)cc3[nH]c2=O)cc1	10%	.	2%	.	-8%	3%
O=C(NCCc1cccs1)Nc1ccc2nc([C@@H]3O[C@H](CO)[C@@H](O)[C@H]3O)[nH]c2c1	.	2%	.	.	.	.
O=C(/C=C/c1cccc(O)c1)c1cccnc1	-15%	?	5%	-26%	13%	56µM*
COc1ccc2ccccc2c1C1CC(=O)N2CN(Cc3ccco3)CSC2=C1C#N (centres undefined)	?	19µM*	-23%	5.6µM*	?	?
O=C(Nc1cccc(-c2csc(Nc3cccc(C(F)(F)F)c3)n2)c1)c1cc([N+](=O)[O-])cc(C(F)(F)F)c1	?	4%	2.5µM*[quencher]	19%	6%	-6%
Cc1ccc(N2C(=O)C(Cl)=C(Nc3c(C)n(C)n(-c4ccccc4)c3=O)C2=O)cc1	28µM*	-28%	-27%	?	?	-59%
Nc1ccc(C(=O)N/N=C\c2cc(N=Nc3cccc4ccccc34)ccc2O)cc1	3.2µM*	-6%	?	-7%	13%	5%
C=CCSc1nc2c(c(=O)[nH]c(=O)n2C)n1C(C)C	-2%	27µM*	3%	?	0%	-30%
CN1CCN(c2ccc(Cl)cc2NS(=O)(=O)c2ccccc2Cl)CC1	1%	27µM*	-6%	-10%	2%	-3%
CC1=NN(c2ccc(Cl)c(C(=O)O)c2)C(=O)/C1=C\c1ccc(-c2ccc(C(=O)O)cc2)o1	?	8.4µM*	-10%	-11%	1%	-30%
O=C1CCCCC(=O)[C@H](O)C[C@H](COCc2ccccc2)O1	.	-5%	.	.	.	.

Screening results deposited in PubChem by National Center for Advancing Translational Sciences (NCATS).
